# Screening results from PubChem.
# A selection: hits, their analogues and other compounds. The true share with any hit is near 3%.
# D3 ag: activates the human D3 dopamine receptor | P35462 | D3R DiscoveRx beta-arrestin cells, luminescence, 90 min | max activation, % | 410,000 tested, 0.58% active | AID 652048; in the data active = max activation above about 30%; also: 0% is about no effect
# Target sequence (P35462 whole entry, looked up): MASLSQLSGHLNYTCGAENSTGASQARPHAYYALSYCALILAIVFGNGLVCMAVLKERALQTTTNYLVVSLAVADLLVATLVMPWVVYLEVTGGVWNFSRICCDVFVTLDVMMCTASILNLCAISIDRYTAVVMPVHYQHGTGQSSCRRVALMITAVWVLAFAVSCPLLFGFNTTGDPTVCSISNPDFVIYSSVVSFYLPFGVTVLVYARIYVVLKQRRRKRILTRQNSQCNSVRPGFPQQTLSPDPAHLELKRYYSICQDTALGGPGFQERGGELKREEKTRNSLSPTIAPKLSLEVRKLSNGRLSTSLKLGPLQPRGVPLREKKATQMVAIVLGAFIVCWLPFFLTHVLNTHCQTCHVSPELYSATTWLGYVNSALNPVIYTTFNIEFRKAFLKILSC
#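 Cells at 1500/well, incubated overnight, then treated with pinned compounds (dopamine as control) for 90 min at 37 degrees C. DiscoveRx reagent added for 30 - 60 minutes at room temperature; luminescence read.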
# D3 antag: blocks the human D3 dopamine receptor; 360,000 tested, 2.5% active; D3R cells, DiscoveRx beta-arrestin luminescence, antagonist mode; active compounds read low; max response, negative = inhibition, %; P35462; in the data active = max response below about -50%; inconclusive = no clear call, values can overlap the other calls; also: % is scaled to controls: 0 for no effect and ±100 for the full control effect
#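 Cells plated overnight at 1500 cells/well, then exposed to library compounds with dopamine controls for 90 minutes at 37 degrees C. DiscoveRx reagent added for 30–60 minutes at room temperature; luminescence read, quantitative HTS format.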
# Nrf2 activator: Nrf2 pathway activation; AREc32 ARE-luciferase reporter (MCF7-derived line), luminescence, 24 h; AID 624171; 410,000 tested, 0.31% active; Potency, µM (titrated, usually from 46.1 µM), inactives show top-dose activation, usual class: activators; also: potency is read from the fitted curve at half-maximal effect; % of control where 0% means no effect; nearly all actives have a fitted effect of over 65% in size
#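 Cells of the AREc32 ARE-luciferase line are plated in OPTI-MEM containing 5% FBS and left overnight at 37 deg C. Compounds are pinned in, incubation continues 24 hr, and firefly luciferase signal is then measured.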
# GRP78 ERSR act: inducers of ER stress response in human glioma cells; U87-MG GRP78 promoter luciferase reporter, 16 h; Potency, µM, for inactives: at the top dose activation, actives largely listed as activators; 420,000 tested, 0.02% active; AID 602332; also: potency is read from the fitted curve at half-maximal effect; series mostly up to about 76 µM; % of control where 0% means no effect; nearly all actives have a fitted effect of over 35% in size
#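 ERSR induction read as luciferase luminescence (Bright-Glo, 10 min at room temperature) in stably transfected human U87-MG glioma cells exposed to compounds for 16 h, using GRP78 as sensor.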
# The depositor's hits bear a star; ? = inconclusive; . = not tested or not shown; [ ] = another dose, or the depositor's remark. Unless noted, calls follow the shape of the dose curve; as a rule, active = well fitted curve in the direction sought with a large enough effect; inconclusive = small, poorly fitted or top-dose-only effect, or another doubt; inactive = no such curve, though single readings can be large; an effect the other way counts as inactive or inconclusive.
SMILES,D3 ag,D3 antag,Nrf2 activator,GRP78 ERSR act
O=C(CCNc1cccc(C(F)(F)F)c1)c1ccco1,2.4,-18.4,15.8µM*,2.9%
CCC1=NN(C(=O)C(=O)Nc2ccccc2OC)C(O)(C(F)(F)F)C1 (configuration not stated),-20.6,20.5,-0.1%,2.7%
Cc1ccc2nc(Cl)c(C3CC(c4cccs4)=NN3C(=O)CCCC(=O)O)cc2c1 (configuration not stated),31.5*,12.1,-0.9%,-1.1%
C[C@H](CO)N1C[C@H](C)[C@@H](CN(C)C(=O)NC2CCCCC2)Oc2c(NS(=O)(=O)c3ccccc3)cccc2C1=O,0.8,0.0,2.7%,-3.8%
CC(=O)c1ccc(N2CCN(S(=O)(=O)c3ccc4c(c3)C(Cl)(Cl)C(=O)N4)CC2)cc1,.,.,12.2%,?
COC(=O)c1c(NC(=O)c2ccccc2)sc2c1CC(C)(C)NC2(C)C,0.5,-26.1,0.7%,7.7%
COc1ccc(CNC[C@H]2O[C@@H](n3ccc(=O)[nH]c3=O)[C@H](O)[C@@H]2O)cc1OC,-6.2,-58.7*,-0.4%,-0.5%
O=C(N[C@@H]1c2ccccc2C2(CCN(C(=O)c3cc4ccccc4oc3=O)CC2)[C@H]1O)c1cccnc1,.,.,.,-5.7%
N#CC(=C(/N)Sc1ccccc1N)/C(C#N)=C(\N)Sc1ccccc1N,.,.,.,-0.8%
Cc1c(C(=O)N2CC(C)OC(C)C2)oc2ccccc12 (configuration not stated),-1.2,-72.0*,-0.3%,-1.6%
O=C(NCCNC1CCC(c2ccccc2)CC1)c1cccs1 (configuration not stated),-11.3,-54.5*,2.0%,-5.4%
CCOc1ccc(C(=O)OCCN(CC)CC)cc1,-5.4,5.8,-0.4%,-6.1%
CC1=CN(S(=O)(=O)c2ccc(C)cc2)C[C@@H]2[C@H]3CC[C@H](C3)[C@H]12,-54.1,-65.0*,4.5%,-1.6%
C#CCOCCOCCOCCNc1nc(N2CCN(C(=O)[C@H]([C@@H](C)CC)n3cc(CCCCN)nn3)CC2)nc(N2CCN(C(=O)[C@H](CCCCN)n3cc(CC(C)O)nn3)CC2)n1 (some centres not stated),-5.0,-17.8,0.5%,-4.4%
c1ccc2c(c1)nnn2-c1ncnc2sccc12,5.5,8.4,3.98µM*,2.3%
COc1ccc(CO[C@@H]2O[C@H](CO)[C@@H](O)[C@H](O)[C@H]2NC(C)=O)cc1OC,-4.1,-51.6*,0.1%,-4.8%
CCCCNC(=O)c1sc2ncnc(NCC3CCCO3)c2c1C (configuration not stated),.,.,.,-3.5%
S=c1[nH]nc(-c2ccco2)n1/N=C/c1ccc(Cl)cc1Cl,1.3,-53.7*,?,-0.1%
COc1ccc(C(C)NC(=O)C2CCN(CCCc3ccccc3)CC2)cc1OC (configuration not stated),-3.3,-19.3,0.5%,-5.4%
CC(=O)c1cccc(NC(=O)c2ccc(CN3CCc4ccccc4C3)cc2)c1,-30.1,-88.7*,4.0%,-1.1%
C#CCOCCOCCOCCNc1nc(N2CCN(C(=O)[C@H]([C@@H](C)CC)n3cc([C@@H](N)CC(C)C)nn3)CC2)nc(N2CCN(C(=O)[C@H](Cc3cc4ccccc4[nH]3)n3cc([C@@H](N)Cc4ccc(O)cc4)nn3)CC2)n1,-10.5,-16.6,5.8%,-3.4%
CC1Oc2ccccc2OC1C(=O)Nc1ccccn1 (configuration not stated),-7.8,?,7.08µM*,-4.6%
Cc1ccc(C)c(OCC(O)CN2CCC(C)CC2)c1C (configuration not stated),-13.9,?,0.8%,-7.5%
CCOc1ccc(NC(=O)C2CCC(C)(C(=O)O)C2(C)C)cc1 (configuration not stated),5.7,12.1,0.2%,-2.8%
CN(CC(=O)NC1CCCc2ccccc21)C1CCCCC1 (configuration not stated),-11.9,-51.1*,-0.6%,-1.1%
SMILES,D3 ag,D3 antag,Nrf2 activator,GRP78 ERSR act
COCC(=O)Nc1cc(C(=O)N2CCSCC2)cc2nc(-c3ccccc3)n(C)c12,.,.,.,-5.8%
Cc1ccc(C2(C)NC(=O)N(CC(=O)N3CCN(S(=O)(=O)c4ccc(Cl)s4)CC3)C2=O)cc1 (configuration not stated),-0.2,1.0,3.8%,-3.0%
COc1ccc(C(C)(NC(C)=O)c2nc(-c3ccc(F)cc3OC)cs2)cc1 (configuration not stated),-0.1,0.0,3.9%,-1.0%
O=C(NC(c1ccc(Cl)cc1)c1ccsc1)C1CCN(Cc2cccc(C(F)(F)F)c2)CC1 (configuration not stated),-21.3,-92.6*,4.8%,-6.5%
c1csc(C2Nc3cccc4cccc(c34)N2)c1,-1.6,-69.7*,3.8%,-7.5%
CC1CC(C)CN(CCCNC(=O)c2cc3c(=O)[nH]c4ccccc4c3n2C)C1 (configuration not stated),-2.6,-64.5*,4.1%,-1.6%
O=C(C1CCN(S(=O)(=O)Cc2ccccc2)CC1)N1CCN(c2ccc(F)cc2)CC1,-8.3,.,0.2%,-2.3%
Cc1cccc(NC(=S)NC2CCN(Cc3ccccc3)CC2)c1C,-0.8,-53.2*,0.0%,2.2%
Cc1ccc(N(C)S(=O)(=O)c2nnc(NC(=O)CC(C)C)s2)cc1,8.9,.,-0.2%,-2.4%
Cc1ccc(C(=O)NCCN2CCC(n3c(=O)[nH]c4ccccc43)CC2)cc1F,-11.4,-70.1*,3.9%,.
Cc1cccnc1C(NC(=O)C1CCN(Cc2ccc(Oc3ccccc3)cc2)CC1)c1ccc(F)cc1 (configuration not stated),-14.1,-67.2*,-0.7%,-4.0%
Cc1c(C(=O)N2CC3CCC2C3)sc2ncnc(NCCc3ccccn3)c12 (configuration not stated),.,.,.,-4.6%
COc1ccc(NC(=O)CSc2oc(-c3cccs3)nc2S(=O)(=O)c2ccc(C)cc2)c(OC)c1,8.2,.,4.5%,-2.9%
CC(C)(C)CC(C)(C)NC(=S)NC1CCN(Cc2ccccc2)CC1,-13.3,?,3.6%,-2.6%
COc1ccccc1C1CN(Cc2cccc3c2OCO3)Cc2ccccc2O1 (configuration not stated),.,.,.,-4.1%
O=C(NCc1cccnc1)c1nc(-c2ccc(C(F)(F)F)cc2)no1,-4.4,-59.1*,0.6%,-3.9%
CC(C)C[C@H]1CNC(=O)C(=O)N1CC1CCN(CCc2ccc(-c3ccccc3)cc2)CC1,-45.0,-59.8*,5.7%,-3.8%
CCn1c(SCC(=O)Nc2ccccc2F)nnc1-c1ccoc1C,-24.8,-54.7*,1.2%,-1.5%
CCOC(=O)C(=CNc1ccccc1C)C(=O)OCC,29.6,46.1,0.1%,-0.5%
COc1ccc(-c2cc(=O)c3c(OC)c(OC)c(OC)c(OC)c3o2)cc1OC,40.3*,40.9,9.3%,1.5%
CC(CN1CCOCC1)OC(=O)c1ccc(Br)cc1 (configuration not stated),-17.6,-67.3*,?,-0.1%
CN(N=O)c1ccc(/C=C/c2ccccc2)cc1,.,.,.,1.3%
Cc1ccccc1NC(=O)OCc1ccccc1,61.2*,7.0,1.7%,7.2%
Cc1cc(OCC(O)CN2CCc3ccccc3C2)ccc1Cl (configuration not stated),-19.7,-98.1*,-0.2%,-4.9%
COc1ccccc1N1CCN(Cc2nc(-c3ccc(F)cc3)oc2C)CC1,-3.3,-115.5*,4.1%,-0.1%
O=C1c2cccnc2C(=O)N1Cc1ccc2c(c1)OCO2,40.6*,21.7,-1.5%,-7.6%
CC(C)(C)NC(=O)C1CCC(C)(C(=O)O)C1(C)C (configuration not stated),32.7*,14.8,-0.5%,-3.2%
Cc1cc2c(c(C)c1CCO)C(=O)[C@H](C)C2,0.0,-50.3*,1.3%,-0.7%
